{
  "source": "PubChem BioAssay (NCATS)",
  "note": "Records with an inconclusive call do not appear. Values without a mark were called inactive. Activity calls are given as the source filed them. Calls come from the whole dose curve; as a rule, active = well fitted inhibition curve with a large enough effect; inconclusive = small, poorly fitted or top-dose-only effect; inactive = flat fitted curve, though single readings scatter. Potency is the fitted concentration of half-maximal effect.",
  "data": [
    {"test_system": "GB4", "assay": "qHTS profiling for inhibitors of Plasmodium falciparum proliferation (AID 504749); note: nearly all actives have a fitted effect of over 60% in size;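 for activity, negative = inhibition: 0% = DMSO vehicle and full inhibition = artemisinin control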", "details": "P. falciparum in erythrocytes, SYBR Green DNA, 72 h; series mostly up to 28.7 µM; activity, negative = inhibition: at the top concentration", "how_it_was_run": "(§1)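 P. falciparum-infected erythrocytes (0.3% parasitemia, 2.5% hematocrit) incubated with compound 72 h at 37 C, 5% CO2. Parasite DNA detected by SYBR Green after lysis, overnight at room temperature; normalised to 0.29 uM artemisinin and DMSO.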", "units": {"activity, negative = inhibition": "%"}, "values": [
      {"smiles": "CC(=O)Nc1ccc(OC(C)=O)cc1", "activity, negative = inhibition": -1.61},
      {"smiles": "CC(C)(C)c1ccc2c(S(=O)(=O)O)c(C(C)(C)C)ccc2c1", "activity, negative = inhibition": -6.75},
      {"smiles": "CCCCCCCCCCCCOCCCN", "activity, negative = inhibition": -5.71},
      {"smiles": "COC(=O)C(CN)c1c[nH]c2ccc(OC)cc12", "note": "(stereo not drawn)", "activity, negative = inhibition": -10.6},
      {"smiles": "CC1(C)S[C@@H]2[C@H](NC(=O)C3(N)CCCCC3)C(=O)N2[C@H]1C(=O)O", "activity, negative = inhibition": -15},
      {"smiles": "FC(F)(F)C(F)(F)C(F)(F)C(F)(F)C(F)(F)C(F)(F)F", "activity, negative = inhibition": -0.506},
      {"smiles": "CCCCO", "activity, negative = inhibition": -0.381},
      {"smiles": "CCOC(=O)c1c[nH]c2cc(OCC(C)C)c(OCC(C)C)cc2c1=O", "Potency": "60.1 nM (active)"},
      {"smiles": "CCN(CC)CCOc1ccc2nc(N(C)C)sc2c1", "activity, negative = inhibition": -11.6},
      {"smiles": "OCl", "activity, negative = inhibition": 0.937},
      {"smiles": "COC(=O)CC[C@H](N)C(=O)O", "activity, negative = inhibition": -6.67},
      {"smiles": "COc1cc(S(C)=O)ccc1-c1nc2ncccc2[nH]1", "note": "(stereo not drawn)", "activity, negative = inhibition": -12.7},
      {"smiles": "O=C(O)Cc1nn(Cc2ccc(Br)cc2F)c(=O)c2ccccc12", "activity, negative = inhibition": -7.04},
      {"smiles": "O=C(O)/C=C/c1ccccc1", "activity, negative = inhibition": -0.479},
      {"smiles": "Cc1cccc(C)c1NC(=O)NC1=CCCN1C", "activity, negative = inhibition": 2.13},
      {"smiles": "NCC[C@H](O)C(=O)N[C@@H]1C[C@H](N)[C@@H](O[C@H]2O[C@H](CN)[C@@H](O)[C@H](O)[C@H]2O)[C@H](O)[C@H]1O[C@H]1O[C@H](CO)[C@@H](O)[C@H](N)[C@H]1O", "activity, negative = inhibition": -1.36},
      {"smiles": "CC1=CC(=O)NS(=O)(=O)O1", "activity, negative = inhibition": -0.501},
      {"smiles": "O=C(O)[C@H]1C(=CCO)O[C@H]2CC(=O)N12", "activity, negative = inhibition": -6.7},
      {"smiles": "CCC(Cc1c(I)cc(I)c(O)c1I)C(=O)O", "note": "(stereo not drawn)", "activity, negative = inhibition": 0.234},
      {"smiles": "CCCCC[C@H](O)/C=C/[C@@H]1[C@H]2C/C(=C/CCCC(=O)O)O[C@H]2C[C@H]1O", "activity, negative = inhibition": 1.79},
      {"smiles": "FCOC(C(F)(F)F)C(F)(F)F", "activity, negative = inhibition": -1.56},
      {"smiles": "C=Cc1ccc(S(=O)(=O)O)cc1", "activity, negative = inhibition": -4.54},
      {"smiles": "CC12CCC(C[N+](C)(CCC[N+](C)(C)C)C1)C2(C)C", "note": "(stereo not drawn)", "activity, negative = inhibition": 0.707},
      {"smiles": "CC1CC(OC(=O)C(O)c2ccccc2)CC(C)(C)C1", "note": "(stereo not drawn)", "activity, negative = inhibition": -14},
      {"smiles": "CC/C(=C(/CC)c1ccc(OP(=O)(O)O)cc1)c1ccc(OP(=O)(O)O)cc1", "activity, negative = inhibition": -3.15},
      {"smiles": "O=C(NNCNNC(=O)c1ccncc1)c1ccncc1", "activity, negative = inhibition": 8.14},
      {"smiles": "CC(C)c1ncc([N+](=O)[O-])n1C", "activity, negative = inhibition": -4.01},
      {"smiles": "CC(C)CCC[C@@H](C)[C@H]1CC[C@H]2[C@@H]3CC[C@@H]4C[C@H](O)CC[C@]4(C)[C@H]3CC[C@]12C", "activity, negative = inhibition": -1.72},
      {"smiles": "Cc1ccc(S(=O)(=O)NCl)cc1", "activity, negative = inhibition": -6.73},
      {"smiles": "CC(/C=C/C=C(\\C)C(=O)O[C@@H]1O[C@H](CO[C@@H]2O[C@H](CO)[C@@H](O)[C@H](O)[C@H]2O)[C@@H](O)[C@H](O)[C@H]1O)=C\\C=C\\C=C(C)\\C=C\\C=C(/C)C(=O)O[C@@H]1O[C@H](CO[C@@H]2O[C@H](CO)[C@@H](O)[C@H](O)[C@H]2O)[C@@H](O)[C@H](O)[C@H]1O", "activity, negative = inhibition": 0.644},
      {"smiles": "CCCCCCCCCCCCCCCCCC(=O)OCC(C)O", "note": "(stereo not drawn)", "activity, negative = inhibition": -6.12},
      {"smiles": "CC(C)(Oc1ccc(C2CCCc3ccccc32)cc1)C(=O)O", "note": "(stereo not drawn)", "activity, negative = inhibition": -4.52},
      {"smiles": "CO", "activity, negative = inhibition": -7.49},
      {"smiles": "O=C(O)/C=C/C(=O)Nc1ccc(S(=O)(=O)Nc2nccs2)cc1", "activity, negative = inhibition": -8.88},
      {"smiles": "N[C@H](CC(=O)O)C(=O)O", "activity, negative = inhibition": 8.7},
      {"smiles": "CCCc1ccc(C(=O)O)cc1", "activity, negative = inhibition": -11.7},
      {"smiles": "O=S(=O)(O)CC(S)CS", "note": "(stereo not drawn)", "activity, negative = inhibition": -14},
      {"smiles": "O=c1[nH]c(=O)n([C@H]2C[C@H](O)[C@@H](CO)O2)cc1/C=C/Br", "activity, negative = inhibition": 0.816},
      {"smiles": "CN[C@@H]1[C@H](O[C@H]2[C@H](O[C@H]3[C@H](O)[C@@H](O)[C@H](N=C(N)N)[C@@H](O)[C@@H]3N=C(N)N)O[C@@H](C)[C@]2(O)C=O)O[C@@H](CO)[C@H](O)[C@H]1O", "activity, negative = inhibition": -11}
    ]},
    {"test_system": "HB3", "assay": "qHTS profiling for inhibitors of Plasmodium falciparum proliferation (AID 504749); note: nearly all actives have a fitted effect of over 60% in size;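 for activity, negative = inhibition: 0% = DMSO vehicle and full inhibition = artemisinin control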", "details": "P. falciparum in erythrocytes, SYBR Green DNA, 72 h; series mostly up to 28.7 µM; activity, negative = inhibition: at the top concentration", "how_it_was_run": "as §1", "units": {"activity, negative = inhibition": "%"}, "values": [
      {"smiles": "CC(=O)Nc1ccc(OC(C)=O)cc1", "activity, negative = inhibition": 7.79},
      {"smiles": "CC(C)(C)c1ccc2c(S(=O)(=O)O)c(C(C)(C)C)ccc2c1", "activity, negative = inhibition": 9.56},
      {"smiles": "CCCCCCCCCCCCOCCCN", "activity, negative = inhibition": -0.727},
      {"smiles": "COC(=O)C(CN)c1c[nH]c2ccc(OC)cc12", "note": "(stereo not drawn)", "activity, negative = inhibition": 6.4},
      {"smiles": "CC1(C)S[C@@H]2[C@H](NC(=O)C3(N)CCCCC3)C(=O)N2[C@H]1C(=O)O", "activity, negative = inhibition": 6.41},
      {"smiles": "FC(F)(F)C(F)(F)C(F)(F)C(F)(F)C(F)(F)C(F)(F)F", "activity, negative = inhibition": 1.97},
      {"smiles": "CCCCO", "activity, negative = inhibition": 7.03},
      {"smiles": "CCOC(=O)c1c[nH]c2cc(OCC(C)C)c(OCC(C)C)cc2c1=O", "Potency": "178 nM (active)"},
      {"smiles": "CCN(CC)CCOc1ccc2nc(N(C)C)sc2c1", "activity, negative = inhibition": -21.3},
      {"smiles": "OCl", "activity, negative = inhibition": 8.67},
      {"smiles": "COC(=O)CC[C@H](N)C(=O)O", "activity, negative = inhibition": 7.83},
      {"smiles": "COc1cc(S(C)=O)ccc1-c1nc2ncccc2[nH]1", "note": "(stereo not drawn)", "activity, negative = inhibition": 8.26},
      {"smiles": "O=C(O)Cc1nn(Cc2ccc(Br)cc2F)c(=O)c2ccccc12", "activity, negative = inhibition": 3.18},
      {"smiles": "O=C(O)/C=C/c1ccccc1", "activity, negative = inhibition": 6.5},
      {"smiles": "Cc1cccc(C)c1NC(=O)NC1=CCCN1C", "activity, negative = inhibition": 11.2},
      {"smiles": "NCC[C@H](O)C(=O)N[C@@H]1C[C@H](N)[C@@H](O[C@H]2O[C@H](CN)[C@@H](O)[C@H](O)[C@H]2O)[C@H](O)[C@H]1O[C@H]1O[C@H](CO)[C@@H](O)[C@H](N)[C@H]1O", "activity, negative = inhibition": 6.61},
      {"smiles": "CC1=CC(=O)NS(=O)(=O)O1", "activity, negative = inhibition": 2.09},
      {"smiles": "O=C(O)[C@H]1C(=CCO)O[C@H]2CC(=O)N12", "activity, negative = inhibition": -0.665},
      {"smiles": "CCC(Cc1c(I)cc(I)c(O)c1I)C(=O)O", "note": "(stereo not drawn)", "activity, negative = inhibition": 8.05},
      {"smiles": "CCCCC[C@H](O)/C=C/[C@@H]1[C@H]2C/C(=C/CCCC(=O)O)O[C@H]2C[C@H]1O", "activity, negative = inhibition": 0.153},
      {"smiles": "FCOC(C(F)(F)F)C(F)(F)F", "activity, negative = inhibition": 4.4},
      {"smiles": "C=Cc1ccc(S(=O)(=O)O)cc1", "activity, negative = inhibition": -4.13},
      {"smiles": "CC12CCC(C[N+](C)(CCC[N+](C)(C)C)C1)C2(C)C", "note": "(stereo not drawn)", "activity, negative = inhibition": 5.5},
      {"smiles": "CC1CC(OC(=O)C(O)c2ccccc2)CC(C)(C)C1", "note": "(stereo not drawn)", "activity, negative = inhibition": 12.1},
      {"smiles": "CC/C(=C(/CC)c1ccc(OP(=O)(O)O)cc1)c1ccc(OP(=O)(O)O)cc1", "activity, negative = inhibition": -5.71},
      {"smiles": "O=C(NNCNNC(=O)c1ccncc1)c1ccncc1", "activity, negative = inhibition": 10.2},
      {"smiles": "CC(C)c1ncc([N+](=O)[O-])n1C", "activity, negative = inhibition": -2.51},
      {"smiles": "CC(C)CCC[C@@H](C)[C@H]1CC[C@H]2[C@@H]3CC[C@@H]4C[C@H](O)CC[C@]4(C)[C@H]3CC[C@]12C", "activity, negative = inhibition": 5.05},
      {"smiles": "Cc1ccc(S(=O)(=O)NCl)cc1", "activity, negative = inhibition": 6.38},
      {"smiles": "CC(/C=C/C=C(\\C)C(=O)O[C@@H]1O[C@H](CO[C@@H]2O[C@H](CO)[C@@H](O)[C@H](O)[C@H]2O)[C@@H](O)[C@H](O)[C@H]1O)=C\\C=C\\C=C(C)\\C=C\\C=C(/C)C(=O)O[C@@H]1O[C@H](CO[C@@H]2O[C@H](CO)[C@@H](O)[C@H](O)[C@H]2O)[C@@H](O)[C@H](O)[C@H]1O", "activity, negative = inhibition": 2.36},
      {"smiles": "CCCCCCCCCCCCCCCCCC(=O)OCC(C)O", "note": "(stereo not drawn)", "activity, negative = inhibition": -1.98},
      {"smiles": "CC(C)(Oc1ccc(C2CCCc3ccccc32)cc1)C(=O)O", "note": "(stereo not drawn)", "activity, negative = inhibition": 1.53},
      {"smiles": "CO", "activity, negative = inhibition": -4.83},
      {"smiles": "O=C(O)/C=C/C(=O)Nc1ccc(S(=O)(=O)Nc2nccs2)cc1", "activity, negative = inhibition": 8.25},
      {"smiles": "N[C@H](CC(=O)O)C(=O)O", "activity, negative = inhibition": -3.61},
      {"smiles": "CCCc1ccc(C(=O)O)cc1", "activity, negative = inhibition": 5.86},
      {"smiles": "O=S(=O)(O)CC(S)CS", "note": "(stereo not drawn)", "activity, negative = inhibition": -2.68},
      {"smiles": "O=c1[nH]c(=O)n([C@H]2C[C@H](O)[C@@H](CO)O2)cc1/C=C/Br", "activity, negative = inhibition": 3.24},
      {"smiles": "CN[C@@H]1[C@H](O[C@H]2[C@H](O[C@H]3[C@H](O)[C@@H](O)[C@H](N=C(N)N)[C@@H](O)[C@@H]3N=C(N)N)O[C@@H](C)[C@]2(O)C=O)O[C@@H](CO)[C@H](O)[C@H]1O", "activity, negative = inhibition": -1.46}
    ]}
  ]
}
